# Source: PubChem BioAssay (National Center for Advancing Translational Sciences (NCATS))
# The entries come from a sample that favours hits as a whole.
# FBPA Giardia inh – blocks Giardia fructose-bisphosphate aldolase activity | A8B2U2 | purified Giardia FBPA | Potency, µM (series often up to 59.6 µM), for the others: at the highest dose activity, negative = inhibition, usual class: inhibitors | 0.71% of 290,000 active | AID 2451; also: potency is read from the fitted curve at half-maximal effect; % is scaled to controls: 0 for no effect and ±100 for the full control effect; nearly all actives have a fitted effect of over 55% in size
# Target sequence (A8B2U2 whole entry, looked up): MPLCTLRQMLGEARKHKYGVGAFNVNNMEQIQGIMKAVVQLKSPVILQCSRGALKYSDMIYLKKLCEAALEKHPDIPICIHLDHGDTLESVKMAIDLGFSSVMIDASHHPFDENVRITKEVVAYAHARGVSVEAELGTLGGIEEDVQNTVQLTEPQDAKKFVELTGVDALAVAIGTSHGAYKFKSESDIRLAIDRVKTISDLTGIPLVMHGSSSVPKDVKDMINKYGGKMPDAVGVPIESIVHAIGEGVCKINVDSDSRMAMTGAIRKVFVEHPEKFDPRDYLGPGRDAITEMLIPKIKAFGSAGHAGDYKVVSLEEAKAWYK
#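 Giardia FBPA (40 nM reagent) was preincubated 10 min at RT with compound (up to 57.5 uM final), then substrate plus GAPDH/TPI/NAD/arsenate coupling system with diaphorase/resazurin was added; resorufin fluorescence (525/598 nm) was read after 20 min.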
# LmPK inhibitor – blocks Leishmania mexicana pyruvate kinase activity | Potency, µM (doses to about 57.5 µM), for inactives: at the top dose activity change, negative = inhibition, most hits filed as inhibitors | AID 1721 | Q27686 | purified LmPK, Kinase-Glo ATP luminescence, 1 h | 0.37% of 290,000 active; also: potency is read from the fitted curve at half-maximal effect; % is scaled to controls: 0 for no effect and ±100 for the full control effect
# Target sequence (Q27686 whole entry, looked up): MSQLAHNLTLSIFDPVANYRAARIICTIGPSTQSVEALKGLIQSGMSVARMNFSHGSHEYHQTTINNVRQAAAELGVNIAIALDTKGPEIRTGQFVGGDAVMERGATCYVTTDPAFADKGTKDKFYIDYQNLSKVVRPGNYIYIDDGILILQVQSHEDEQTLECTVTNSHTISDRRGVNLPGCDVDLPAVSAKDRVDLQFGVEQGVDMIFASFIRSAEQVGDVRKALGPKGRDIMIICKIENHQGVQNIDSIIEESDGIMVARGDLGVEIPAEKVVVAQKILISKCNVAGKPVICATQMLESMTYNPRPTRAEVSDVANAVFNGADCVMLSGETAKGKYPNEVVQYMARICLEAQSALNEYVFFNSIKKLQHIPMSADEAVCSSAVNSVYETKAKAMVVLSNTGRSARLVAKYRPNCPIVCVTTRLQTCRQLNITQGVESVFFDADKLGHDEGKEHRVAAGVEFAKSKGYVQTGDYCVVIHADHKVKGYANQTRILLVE
#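 In 50 mM imidazole pH 7.2 with 7 mM MgCl2, LmPK (0.1 nM) turned over PEP (0.5 mM) and ADP (0.1 mM) for 1 h at room temperature. Luciferase read-out of ATP.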
# RE007 growth inh – less growth of the S. pombe RE007 Vpr strain; S. pombe RE007 Vpr strain, BacTiter-Glo ATP luminescence, 24 h; Potency, µM (titrated, usually from 92.2 µM), for the others: at the top dose activity change, negative = less growth, usual class: inhibitors; 0.21% of 360,000 active; active = well fitted falling curve with a large enough effect; inconclusive = small, poorly fitted or top-dose-only effect; inactive = no such curve, though single readings can be large or run the other way; also: potency is read from the fitted curve at half-maximal effect; % is scaled to controls: 0 for no effect and ±100 for the full control effect; nearly all actives have a fitted effect of over 50% in size
#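 Fission yeast strain RE007, carrying one chromosomally integrated HIV-1 vpr copy, was seeded at OD 0.01 in PMG+AL medium with 23 nL pinned compound. After 24 h at 30 °C and 99% humidity, viability was read by BacTiter-Glo luminescence.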
# Shiga inhibitor – blocks Shiga toxin action in Vero cells. Vero cells, Shiga toxin protein synthesis inhibition reporter. inhibition, % at 38.7 µM. 9.2% of 290,000 active; in the data active = inhibition mostly above about 28%, no sharp cut-off; inactive = mostly below about 43%; also: 0% is about no effect
# Cycloheximide cs – counter-screen for Shiga toxin inhibitors: cycloheximide protein synthesis inhibition; 12% of 300,000 active; cell reporter, cycloheximide protein synthesis inhibition counterscreen; max response, %; in the data active = max response mostly above about 13%, no sharp cut-off; inactive = mostly below about 14%; also: read at 38.3 µM for the half of the compounds with a filed dose; 0% is about no effect
# TbPYK inhibitor – T. brucei pyruvate kinase inhibition; TbPYK enzyme, Kinase-Glo Plus ATP luminescence, 45 min; Potency, µM (doses to about 76.8 µM), for inactives: at the top dose activity, negative = inhibition, most hits filed as inhibitors; 0.12% of 410,000 active; AID 624173; also: potency is read from the fitted curve at half-maximal effect; % is scaled to controls: 0 for no effect and ±100 for the full control effect; nearly all actives have a fitted effect of over 50% in size
#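 Activity of T. brucei pyruvate kinase was followed by Kinase-Glo Plus luminescence after the enzyme reacted 45 min at room temperature with 130 uM ADP (final) and substrate. Test compounds were added before ADP at multiple concentrations.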
# * marks the source's active call; other numbers are inactive results; ? = inconclusive; nt = not tested or not shown; [ ] = remark or other dose. Unless noted, calls follow the shape of the dose curve; as a rule, active = well fitted curve in the direction sought with a large enough effect; inconclusive = small, poorly fitted or top-dose-only effect, or another doubt; inactive = no such curve, though single readings can be large; an effect the other way counts as inactive or inconclusive.
SMILES,FBPA Giardia inh,LmPK inhibitor,RE007 growth inh,Shiga inhibitor,Cycloheximide cs,TbPYK inhibitor
CC(=O)[C@@H]1[C@@H]2C(=O)N(C3CCCCC3)C(=O)[C@@H]2C2c3ccccc3C=CN21 (stereo not given in full),nt,-1.1%,nt,19.2,9.4,nt
O=C(Nc1cccnc1)c1ccc(-c2cc(Cl)ccc2Cl)o1,-0.3%,2.3%,-16.8%,48.5,21.7*,4.5%
C/C=C\C1=CCCC1Nc1ncnc2ccc(-c3c(C)noc3C)cc12 (stereo not given),-6.1%,nt,nt,31.8,12.1,nt
Cc1cccc(OCC(=O)Nc2nnn(C)n2)c1C,0.7%,1.5%,23.5%,8.5,5.3,1.5%
Cc1cc(C)n(C(=O)CNC(=O)c2cccs2)n1,4.9%,-4.6%,44.2%,-8.1,-5.3,-5.1%
O=C1CCC(C(=O)N2CCCCO2)CN1CCc1ccccc1 (stereo not given),15.5%,-2.8%,-3.9%,81.4*,41.6*,-0.5%
COC(=O)c1ccc(COc2ccccc2[N+](=O)[O-])o1,3.2%,-0.2%,7.9%,72.7*,45.3*,2.7%
Cc1ccc(Nc2nc(N)c([N+](=O)[O-])c(NCCO)n2)cc1,-0.7%,1.1%,6.4%,23.6,12.7*,-5.5%
Nc1[nH]n(-c2ccccc2)c(=O)c1N=Nc1ccccc1,-4.9%,4.2%,?,60.8*,61.0*,-0.6%
COc1ccccc1C(=O)NCCc1nc2ccccc2[nH]1,0.5%,0.2%,-22.2%,-5.9,-3.0,4.5%
O=C(Nc1ccc(-c2cnco2)cc1)c1ccc(F)cc1F,0.4%,5.3%,-3.3%,34.6*,33.6*,-3.2%
O=C(NCCN1CCOCC1)C1(C(F)(F)F)C/C(=C/CCO)CCCO1 (stereo not given),-0.5%,nt,nt,-4.0,-8.3,nt
CC(C)c1onc(C(=O)Nc2cccc(O)c2)c1[N+](=O)[O-],1.7%,9.6%,0.3%,145.4*,31.4*,4.4%
COC(=O)c1ccc2c(c1)C(=O)/C(=C/c1ccc(O)cc1)O2,18.4%,11.0%,6.8%,64.6*,20.4,-4.3%
Cc1ccc(C)c(NC(=O)CCC(=O)NNC(=S)Nc2ccccc2)c1,-5.2%,0.7%,0.2%,-2.5,-9.8,-26.3%
CCc1ccc(NC(=O)CSC2=Nc3ccccc3C3=NC(CC(=O)NCc4cccs4)C(=O)N23)cc1 (stereo not given),nt,nt,nt,nt,nt,-9.3%
O=C(CC(SCCO)c1ccc2c(c1)OCO2)c1cccs1 (stereo not given),2.5%,-22.8%,-22.2%,59.0,28.8*,-31.4%
O=C(Nc1ccc(N2CCOCC2)c(F)c1)c1cccs1,-8.8%,-29.7%,?,52.8*,43.6*,-8.1%
O=C(COC(=O)c1ccccc1Br)NC1CCCC1,nt,-4.3%,-10.2%,59.3*,38.5*,-5.6%
Cc1ccc(C2=NC3(CCCCC3)NC2=S)cc1,3.0%,2.1%,8.0%,-8.0,7.5,3.8%
CC(C)c1ccc(NC(=O)[C@@H]2CCC(=O)N2C2OC(=O)c3ccccc32)cc1 (stereo not given in full),-0.1%,-14.2%,-15.4%,38.2,28.1*,-15.0%
CCN1CCN(Cc2ccc(NC(=O)Nc3ccccc3OC)cc2)CC1,4.8%,-0.6%,10.6%,10.4*,35.0*,1.8%
CCOC(=O)CNC(=O)CSc1nnc(NC(=O)c2ccc(C)cc2)s1,-5.3%,2.3%[11.5 µM],-11.2%,-12.5,-4.6,13.7%
CC1CCc2noc(NC(=O)c3ccccc3[N+](=O)[O-])c2C1 (stereo not given),nt,nt,nt,nt,nt,1.9%
CCCc1nnc(NC(=O)Cc2coc3ccc(C)cc23)s1,nt,nt,nt,nt,nt,-12.5%
SMILES,FBPA Giardia inh,LmPK inhibitor,RE007 growth inh,Shiga inhibitor,Cycloheximide cs,TbPYK inhibitor
CCOC(=O)c1cnc2nc(C)[nH]n2c1=O,1.1%,-15.4%,13.1%,-5.3,-3.1,-3.6%
CCn1cnc2cc(NCc3ccc(C)cc3)ccc21,-19.9%,-12.9%,-9.1%,89.9*,60.0*,-22.1%
Cc1ccccc1-c1cnn(-c2cccc([N+](=O)[O-])c2)c1N,-9.4%,3.8%,0.1%,38.8,25.7*,-1.5%
Cn1c(=O)c(C(=O)NNC(=O)c2ccc(Br)cc2)c(O)c2ccccc21,11.6%,0.1%,28.2µM*,-0.3,-1.2,-0.4%
N#CCC(=O)N/N=C/c1ccc(N2N=C(c3ccccc3)CC2c2ccccc2)cc1 (stereo not given),-8.4%,10.4%,2.9%,2.4,10.4*,0.0%
Cc1cc(Cl)ccc1NS(=O)(=O)c1c(C(=O)N2CCCCCC2)c(C)n(C)c1C,nt,nt,nt,nt,nt,2.5%
Clc1ccc(/C=N/NC2=Nc3cccc4cccc2c34)cc1,-3.6%,1.5%,11.1%,85.3*,24.3*,1.9%
Cn1c2ccccc2c2cnn(CC(=O)Nc3ccccc3C(F)(F)F)c(=O)c21,nt,nt,nt,nt,nt,0.7%
COc1cc2ccccc2cc1C(=O)Nc1cc(-c2nc3ccccc3o2)ccc1C,nt,nt,nt,nt,nt,0.5%
O=c1c(-c2n[nH]c(=S)n2-c2ccccc2)cccn1Cc1cccc(Cl)c1,0.5%,-3.8%,10.2%,9.5,-3.1,12.6µM*
C/C(=N\NC(=O)c1cnccn1)c1ccc([N+](=O)[O-])cc1,-4.0%,0.4%,-2.8%,9.7,20.0*,-0.2%
Cc1cccc2nc(CSc3nnnn3-c3ccccc3)cn12,-0.4%,-3.6%,-28.2%,-9.7,3.3,3.9%
Cc1ccc(NC(=O)CSc2nnc(-c3cccs3)o2)cc1S(=O)(=O)N(C)C,2.4%,1.1%,nt,117.0*,26.6*,nt
O=C(CCNC(=O)c1ccc(Cl)cc1)Nc1ccc(F)cc1F,12.8%,-1.8%,9.1%,3.7,-1.3,0.2%
CN(C)c1cc(NC(=O)CNC(C)(C)C)c(O)c2c1C[C@@H]1C[C@H]3[C@H](N(C)C)C(=O)C(C(N)=O)=C(O)[C@@]3(O)C(=O)C1=C2O,nt,nt,nt,nt,nt,-4.2%
CN(C)c1ccc(NC(=O)c2sc(SCC(=O)Nc3nccs3)nc2N)cc1,-11.1%,2.8%,4.6%,108.7*,33.1*,-13.2%
CCc1cccc(NC(=O)COc2cc(=O)n(CC)c3ccccc23)c1,nt,nt,nt,nt,nt,-4.5%
C[C@H]([C@H](C)N1CC(=O)NC(=O)C1)N1CC(=O)NC(=O)C1,?,nt,nt,16.0,-5.2,nt
COc1ccc(/C=N/NC(=O)c2sccc2C)c2ccccc12,nt,nt,3.1%,nt,nt,-0.8%
C[C@H]1C=C2C=C[C@H](C)[C@H](CC[C@@H]3C[C@@H](O)CC(=O)O3)[C@H]2[C@@H](OC(=O)[C@@H](C)CCO)C1,-6.7%,nt,nt,nt,nt,nt
CCCCC(=O)Nc1nnc(S(=O)(=O)N(CC)c2cc(C)cc(C)c2)s1,nt,nt,nt,nt,nt,1.0%
CN(C)C(=O)Oc1ccc2c(c1)O/C(=C\c1cccc([N+](=O)[O-])c1)C2=O,2.9%,-0.3%,5.3%,-5.4,-1.0,0.0%
CCc1ccc(C2c3c(oc4ccc(C)cc4c3=O)C(=O)N2c2nc(C)c(C)s2)cc1 (stereo not given),nt,nt,nt,nt,nt,-6.3%
